Columns and labels:
[1] = target: Ribosomal protein S6 kinase beta-1 (Homo sapiens) (UniProt P23443); settings: at 1 µM
[2] = target: Ribosomal protein S6 kinase beta-1 (Homo sapiens) (UniProt P23443); settings: at 10 µM
[3] = target: Serine/threonine-protein kinase Nek6 (Homo sapiens) (UniProt Q9HC98); settings: at 10 µM
[4] = target: Serine/threonine-protein kinase PAK 2 (Homo sapiens) (UniProt Q13177); settings: at 1 µM
[5] = target: Serine/threonine-protein kinase Nek7 (Homo sapiens) (UniProt Q8TDX7); settings: at 10 µM
Serine/threonine-protein kinase Nek7 (Homo sapiens), sequence (Q8TDX7 whole entry, looked up): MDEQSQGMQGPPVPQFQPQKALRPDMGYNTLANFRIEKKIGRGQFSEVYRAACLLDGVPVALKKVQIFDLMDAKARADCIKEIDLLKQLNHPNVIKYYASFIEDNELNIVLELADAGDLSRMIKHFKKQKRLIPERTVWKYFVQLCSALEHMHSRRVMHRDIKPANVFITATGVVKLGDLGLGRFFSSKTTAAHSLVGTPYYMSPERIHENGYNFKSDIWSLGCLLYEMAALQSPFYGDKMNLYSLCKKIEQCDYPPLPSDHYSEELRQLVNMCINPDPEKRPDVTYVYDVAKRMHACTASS

[6] = target: T1, Serine/threonine-protein kinase NLK (Homo sapiens) (UniProt Q9UBE8); settings: at 1 µM
T1 sequence (whole entry): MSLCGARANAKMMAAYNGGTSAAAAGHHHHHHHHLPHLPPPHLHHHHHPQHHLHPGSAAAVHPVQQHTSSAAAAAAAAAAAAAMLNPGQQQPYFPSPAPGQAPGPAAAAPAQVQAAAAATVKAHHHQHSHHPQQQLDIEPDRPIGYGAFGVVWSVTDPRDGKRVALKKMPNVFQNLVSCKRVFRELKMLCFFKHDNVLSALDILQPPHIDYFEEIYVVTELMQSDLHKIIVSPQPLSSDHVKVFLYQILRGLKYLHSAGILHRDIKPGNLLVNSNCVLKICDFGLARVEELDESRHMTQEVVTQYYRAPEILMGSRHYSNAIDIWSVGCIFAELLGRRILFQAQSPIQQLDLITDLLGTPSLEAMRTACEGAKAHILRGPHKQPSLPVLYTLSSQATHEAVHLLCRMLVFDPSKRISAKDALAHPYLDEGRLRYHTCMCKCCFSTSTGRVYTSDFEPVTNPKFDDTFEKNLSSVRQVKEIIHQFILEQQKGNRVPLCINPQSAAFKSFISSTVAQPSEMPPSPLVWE

[7] = target: T1, Serine/threonine-protein kinase NLK (Homo sapiens); settings: at 10 µM
[8] = target: Serine/threonine-protein kinase Nek6 (Homo sapiens) (UniProt Q9HC98); settings: at 1 µM
[9] = target: Serine/threonine-protein kinase Nek7 (Homo sapiens) (UniProt Q8TDX7); settings: at 1 µM
[10] = target: Serine/threonine-protein kinase PAK 2 (Homo sapiens) (UniProt Q13177); settings: at 10 µM

Ribosomal protein S6 kinase beta-1 (Homo sapiens), sequence (P23443 whole entry, looked up): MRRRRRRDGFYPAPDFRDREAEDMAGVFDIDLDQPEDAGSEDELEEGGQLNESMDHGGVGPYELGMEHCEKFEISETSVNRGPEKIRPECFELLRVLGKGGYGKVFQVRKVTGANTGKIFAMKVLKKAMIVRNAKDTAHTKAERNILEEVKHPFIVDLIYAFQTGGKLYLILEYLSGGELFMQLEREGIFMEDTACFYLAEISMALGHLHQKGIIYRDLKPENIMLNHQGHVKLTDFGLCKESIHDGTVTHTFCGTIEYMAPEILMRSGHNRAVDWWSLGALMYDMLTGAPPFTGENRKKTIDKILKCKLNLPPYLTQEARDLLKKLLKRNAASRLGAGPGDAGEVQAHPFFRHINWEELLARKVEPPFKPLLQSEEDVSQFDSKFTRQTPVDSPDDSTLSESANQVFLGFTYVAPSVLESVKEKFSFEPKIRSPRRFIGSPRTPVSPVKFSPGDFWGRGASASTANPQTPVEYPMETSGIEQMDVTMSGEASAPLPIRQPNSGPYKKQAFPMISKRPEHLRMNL
Serine/threonine-protein kinase Nek6 (Homo sapiens), sequence (Q9HC98 whole entry): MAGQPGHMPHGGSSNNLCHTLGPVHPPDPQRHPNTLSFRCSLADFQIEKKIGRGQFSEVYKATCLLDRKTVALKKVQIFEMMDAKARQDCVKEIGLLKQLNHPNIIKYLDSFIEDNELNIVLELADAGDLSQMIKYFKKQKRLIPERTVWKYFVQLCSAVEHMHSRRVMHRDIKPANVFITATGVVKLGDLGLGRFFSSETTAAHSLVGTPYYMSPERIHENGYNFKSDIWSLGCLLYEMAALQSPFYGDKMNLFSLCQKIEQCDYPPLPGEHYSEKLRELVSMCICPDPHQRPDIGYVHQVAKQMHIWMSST
Serine/threonine-protein kinase PAK 2 (Homo sapiens), sequence (Q13177 whole entry): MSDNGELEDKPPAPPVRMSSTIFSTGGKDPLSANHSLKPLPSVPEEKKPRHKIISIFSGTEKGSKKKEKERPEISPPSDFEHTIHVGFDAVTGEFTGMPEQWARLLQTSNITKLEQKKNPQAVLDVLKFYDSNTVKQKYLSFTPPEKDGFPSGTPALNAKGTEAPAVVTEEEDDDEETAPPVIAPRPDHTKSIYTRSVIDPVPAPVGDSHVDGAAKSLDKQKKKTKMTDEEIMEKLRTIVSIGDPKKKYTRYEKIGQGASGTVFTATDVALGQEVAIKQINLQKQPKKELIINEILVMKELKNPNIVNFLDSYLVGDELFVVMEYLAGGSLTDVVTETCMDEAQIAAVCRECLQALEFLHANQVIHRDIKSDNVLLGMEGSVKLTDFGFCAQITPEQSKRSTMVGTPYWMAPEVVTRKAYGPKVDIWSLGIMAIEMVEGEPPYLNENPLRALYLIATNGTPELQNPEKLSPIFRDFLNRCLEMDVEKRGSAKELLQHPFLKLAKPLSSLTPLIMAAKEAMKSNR

Structure (SMILES)	residual activity [1] [%]	residual activity [2] [%]	residual activity [3] [%]	residual activity [4] [%]	residual activity [5]	residual activity [6] [%]	residual activity [7] [%]	residual activity [8]	residual activity [9]	residual activity [10] [%]
NC(=O)c1ccc(-c2nc(-c3ccc4c(c3)OCCO4)c(-c3ccccn3)[nH]2)cc1	74	86	–	–	–	–	–	–	–	–
N#Cc1c(NC(=O)c2cccc3ccccc23)sc2c1CCCC2	91	68	93	93	–	–	–	–	–	–
COc1cc2c(cc1OC)-c1n[nH]c(Nc3cccc(F)c3)c1C2	63	79	–	–	113% (inactive)	54	17	–	–	–
O=C1NC(=O)c2c1c1c3ccccc3[nH]c1n1cncc21	68	28	90	98	86% (inactive)	89	72	98% (inactive)	100% (inactive)	89
Nc1ncnc2c1c(-c1ccc(Oc3ccccc3)cc1)cn2C1CCCC1	67	45	99	98	105% (inactive)	81	41	78% (inactive)	97% (inactive)	61
O=C(c1ccccc1)c1ccc(N2CCOCC2)cc1O	77	53	–	–	–	–	63	92% (inactive)	116% (inactive)	–
Cn1c2ccccc2c2c3c(c4c5ccccc5n(CCC#N)c4c21)CNC3=O	1	4	113	101	80% (inactive)	50	41	93% (inactive)	95% (inactive)	–
Nc1ncnc2[nH]nc(Nc3ccc(F)cc3)c12	91	61	106	106	96% (inactive)	93	55	118% (inactive)	100% (inactive)	109
O=C(O)/C=C/c1cc(Br)c(Br)c(Br)c1Br	84	70	86	97	–	–	–	96% (inactive)	–	95
COc1cc2nccc(Oc3ccc(NC(=S)NC(=O)c4ccccc4C)cc3)c2cc1OC	66	61	–	98	91% (inactive)	81	60	95% (inactive)	98% (inactive)	87
Nc1ncnc2c1cnn2-c1ccccc1	84	63	–	–	85% (inactive)	88	80	99% (inactive)	87% (inactive)	97
N#C/C(=C1/Nc2ccccc2S1)c1ccnc(NCCc2cccnc2)n1	72	39	–	–	–	–	–	119% (inactive)	–	–
COc1ccc(COc2ccc(Cc3cnc(N)nc3N)cc2OC)cc1	80	51	–	–	–	–	–	–	–	–
O=S(=O)(NCCNC/C=C/c1ccc(Br)cc1)c1cccc2cnccc12	13	5	–	–	–	–	–	–	–	–
CC(C)[C@H](CO)Nc1nc(Nc2cc(N)cc(Cl)c2)c2ncn(C(C)C)c2n1	86	39	–	–	–	–	–	–	–	–
NC(=O)Nc1sc(-c2ccc(F)cc2)cc1C(N)=O	78	39	106	93	103% (inactive)	89	61	104% (inactive)	102% (inactive)	71

Structure (SMILES)	residual activity [1] [%]	residual activity [2] [%]	residual activity [3] [%]	residual activity [4] [%]	residual activity [5]	residual activity [6] [%]	residual activity [7] [%]	residual activity [8]	residual activity [9]	residual activity [10] [%]
CCOc1nc(NC(=O)Cc2cc(OC)ccc2OC)cc(N)c1C#N	140	100	–	–	–	–	–	–	–	–
O=c1cc(N2CCNCC2)oc2c(-c3ccccc3)cccc12	69	65	–	98	95% (inactive)	99	77	80% (inactive)	104% (inactive)	80
COc1ccc(-c2cnc3c(-c4ccsc4)cnn3c2)cc1	72	66	–	–	–	–	–	–	–	–
CCCC(=O)Oc1ccc2[nH]c(C(=O)c3cc4ccccc4[nH]3)cc2c1	104	91	–	102	93% (inactive)	90	108	89% (inactive)	91% (inactive)	86
O=C1NC(=O)C(c2c[nH]c3ccccc23)=C1c1c[nH]c2ccccc12	48	5	127	–	–	–	71	117% (inactive)	–	–
O=C1Cc2c([nH]c3ccc([N+](=O)[O-])cc23)-c2ccccc2N1	106	103	118	43	104% (inactive)	–	–	115% (inactive)	106% (inactive)	30
CC(C)(C)n1nc(Cc2cccc3ccccc23)c2c(N)ncnc21	118	96	116	98	–	44	15	94% (inactive)	90% (inactive)	49
COc1ccc2c(c1)c(C1=C(c3c[nH]c4ccccc34)C(=O)NC1=O)cn2CCCN(C)C	22	2	107	–	–	–	–	–	–	–
O=C1Cc2c([nH]c3ccc(Br)cc23)-c2ccccc2N1	66	53	–	91	94% (inactive)	83	54	–	100% (inactive)	75
COc1cc2ncnc(Nc3cccc(Cl)c3)c2cc1OC	82	59	117	126	115% (inactive)	–	–	109% (inactive)	102% (inactive)	111
O=c1cc(N2CCOCC2)oc2c1ccc1ccccc12	74	41	106	97	95% (inactive)	108	80	100% (inactive)	103% (inactive)	89
CCN(CC)CCNC(=O)c1c(C)[nH]c(/C=C2\C(=O)Nc3ccc(Cl)cc32)c1C	24	4	–	–	–	–	–	–	–	–
Oc1cccc(-c2nc(N3CCOCC3)c3oc4ncccc4c3n2)c1	68	84	–	–	96% (inactive)	–	–	–	100% (inactive)	–
CC(C)c1nn(-c2c(Cl)cccc2Cl)c2nc(Cc3ccc(OCCO)cc3)[nH]c(=O)c12	81	59	–	88	84% (inactive)	88	46	–	87% (inactive)	69
COc1cc2nccc(Oc3ccc(NC(=O)Nc4cc(C)on4)c(Cl)c3)c2cc1OC	76	53	–	–	103% (inactive)	77	42	–	98% (inactive)	–
